In the OligoGym collection one finds sensor-assay potency score (higher = more potent) data, which are given here for 23 sequences.
Also: reference of the scale not given here.

One experiment addresses TUT1. Nature of the experiment: pooled miR-30 sensor sort-seq; sequence = guide strand. The settings on record: shRNA.
TCGTAGTTCTACCAGGTGCCGG came in with a sensor-assay potency score (higher = more potent) of -1.53.

Sequence TTCTCGCAGCTCGTAGTTCTAC displayed a sensor-assay potency score (higher = more potent) of -0.83. Consider AAACACACTTCGAAGTCCCTGG, for which the sensor-assay potency score (higher = more potent) was 0.0034. Still for that read-out and setting: as for TTGGGGTCTCTGCTAGTTCCGA, the figure is -1.32; as for TTGTCCATGACAACACTGGCCA, -0.399. As to TGACAGAACTTGACCACAGGGC, the sensor-assay potency score (higher = more potent) worked out at 0.248. The same measure, in the same setting: to TCTAGCAGTGGTGAAGCTGGAG belongs -0.366; to TAGGAAGTACTCAGAGAGCTGA, 0.227.

TTTGGACTCGATACACCCCAGG: the sensor-assay potency score (higher = more potent) is -0.836.

The sequence TCCTTGTCCATGACAACACTGG registered a sensor-assay potency score (higher = more potent) of -1.19. The same measure, in the same setting: as for TAGTTCTACCAGGTGCCGGTGC, the figure is -0.799; as for TACTGAGGGAGACATCACCGTG, -1.54.

The target of the next experiment is TXLNG. The experiment is described as above. The note with it: shRNA.
TTCGATGAGCTTCTTTAGCTTC had a sensor-assay potency score (higher = more potent) of -0.258. As to TTCTTCTTCCTCTCGTGCCTGC, the sensor-assay potency score (higher = more potent) was -0.0706. Still for that read-out and setting: as for ATTTGCTTCTGAACACTCCTGC, the figure is 0.776. The same measure, in the same setting: as for TTTAGTTGTACTTCCTGCTGTT, the figure is 0.906. The sequence TTAAACTATTCAAAACTGCTAA showed a sensor-assay potency score (higher = more potent) of -0.454. The same measure, in the same setting: as for TAACGTCTTATTGTGACGCTGA, the figure is 0.553; as for TTCTCTGTTATAAAGTCACTGC, -0.298; as for TTTCTTTGTCATCTTTTCCATT, -0.923. On to TTCTCATTGAGCTCATTCCTTT, for which the sensor-assay potency score (higher = more potent) is -0.993.

Regarding TTTTAGTTGTACTTCCTGCTGT, the sensor-assay potency score (higher = more potent) is 0.554. The same measure, in the same setting: as for TTCCTTACGTTTGAACACCTTA, the figure is -0.525.
